A selection: hits, their analogues and other compounds. The true share with any hit is near 2.9%.
PAFAH2 FP inh – inhibitors of human PAFAH2; recombinant PAFAH2, FP-rhodamine activity probe, fluorescence polarization; inhibition, % at 3.39 µM; 0.99% of 340,000 active;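 active = inhibition above the mean over all tested compounds plus 3 SD, cut at about 30% in these data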;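 note: inhibitors block probe labeling of enzyme so polarization drops; 0% = enzyme with DMSO and 100% = wells lacking PAFAH2 protein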
PAFAH1B2 inh – inhibitors of human PAFAH1B2; recombinant PAFAH1B2, FP-rhodamine activity probe, fluorescence polarization; inhibition, % at 3.39 µM; 1.2% of 340,000 active;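 active = inhibition above the mean of all tested compounds plus 3 SD, cut at about 24% in these data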;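 note: 0% = enzyme with DMSO and 100% = wells lacking PAFAH1B2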
Target sequence (P68402 whole entry, looked up): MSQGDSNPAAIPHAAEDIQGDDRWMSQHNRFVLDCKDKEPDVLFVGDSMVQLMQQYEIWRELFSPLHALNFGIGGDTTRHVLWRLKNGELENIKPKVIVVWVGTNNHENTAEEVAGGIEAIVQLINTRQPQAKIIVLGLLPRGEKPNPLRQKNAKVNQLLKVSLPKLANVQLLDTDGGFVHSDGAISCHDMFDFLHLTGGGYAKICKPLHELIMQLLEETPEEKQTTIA
pPAFAH inh – inhibitors of human plasma PAF acetylhydrolase (pPAFAH); Q13093; 1.5% of 330,000 active; inhibition, % at 3.39 µM; recombinant pPAFAH, FP-rhodamine probe fluorescence polarization;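 active = inhibition above the mean inhibition across the screen plus 3 SD, cut at about 25% in these data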;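 note: inhibitors block binding of the rhodamine activity-based probe so polarization drops; 0% = enzyme with DMSO and 100% = wells lacking pPAFAH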
PME-1 primary – PME-1 (human) inhibition; recombinant PME-1, FP-Rh probe fluorescence polarization; inhibition, % at 5.9 µM; Q9Y570; 0.53% of 320,000 active;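 active = inhibition above the campaign mean of all compounds plus 3 SD, cut at about 26% in these data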;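 note: competitive labeling of PME-1 active site by serine hydrolase directed probe; 0% = PME-1 with DMSO and 100% = wells lacking PME-1 enzyme; inhibitors block probe labeling so polarization falls and inhibition rises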
PAFAH1B3 FP inh – blocks human PAF acetylhydrolase 1B catalytic subunit 3; AID 492972; 0.28% of 340,000 active; Q15102; inhibition, % at 3.39 µM; recombinant PAFAH1B3, FP-rhodamine probe, fluorescence polarization;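 active = inhibition above the screen-wide average of all tested compounds plus 3 SD, cut at about 25% in these data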;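 note: 0% = enzyme with DMSO only and 100% = wells lacking PAFAH1B3 protein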
Target sequence (Q15102 whole entry, looked up): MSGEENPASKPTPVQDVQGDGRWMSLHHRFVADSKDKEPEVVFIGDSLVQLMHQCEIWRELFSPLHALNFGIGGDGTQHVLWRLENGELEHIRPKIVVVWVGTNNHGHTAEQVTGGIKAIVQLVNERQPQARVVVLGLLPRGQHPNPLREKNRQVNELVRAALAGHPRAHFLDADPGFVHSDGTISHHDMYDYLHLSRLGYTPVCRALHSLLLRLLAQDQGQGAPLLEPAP
Fam108B counter – blocks mouse Fam108B hydrolase in RBBP9 counter-screen. AID 1947. 0.33% of 300,000 active. inhibition, % at 9.51 µM. recombinant Fam108B, FP-Rh probe fluorescence polarization;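 active = inhibition above the screen mean inhibition plus 3 SD, computed separately per campaign, cut at about 18% in these data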;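 note: inhibitors lower polarization as less probe binds the enzyme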
Fam108b inh conf – Fam108b (mouse) hydrolase inhibition, confirmation assay | 44% of 930 active | shares compounds with Fam108B counter | inhibition, % at 9.51 µM | recombinant Fam108b, FP-Rh probe fluorescence polarization;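 active = inhibition above a limit from the primary screen, the mean over all compounds plus 3 SD, cut at about 19% in these data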;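 note: 0% = median of active Fam108b wells and 100% = catalytically dead S170A mutant; inhibitors free the probe so polarization falls as inhibition rises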
Fam108b inh – inhibits mouse Fam108b in gel-based ABPP; shares compounds with Fam108B counter; recombinant Fam108b, fluorophosphonate probe; inhibition, % at 20 µM; 44% of 260 active; AID 588649; in the data active = inhibition above about 40%
* = called active by the depositor; · = no result given; ! = a repeat was not active.

SMILES	PAFAH2 FP inh	PAFAH1B2 inh	pPAFAH inh	PME-1 primary	PAFAH1B3 FP inh	Fam108B counter	Fam108b inh conf	others
Oc1ccccc1-c1nc(N2CCN(Cc3ccccc3)CC2)c2ccccc2n1	0	1	7	0	8	1	·
COc1ccc(/C=C2\SC(=S)N(CC(=O)OCC(=O)Nc3cc(Cl)cc(Cl)c3)C2=O)cc1	-9	15	4	2	18	27*	78*	Fam108b inh=85*
O=C(COC(=O)/C=C/c1ccc([N+](=O)[O-])cc1)NC1CCCCC1	21	-5	12	1	2	·	·
O=C(c1ccc(S(=O)(=O)Nc2ccccc2)cc1)N1CCCC1	0	1	17	-2	4	1	·
COc1cc2oc(=O)cc(-c3ccc(-c4ccc(F)c(Cl)c4)cc3)c2c(OC)c1OC	1	0	5	·	5	·	·
COc1ccc(NC2=CC(c3ccccc3)N(c3ccc(OC)cc3)C2=O)cc1 (stereo not given)	·	·	6	-4	·	3	·
Brc1ccccc1Cn1c(-c2cncs2)nc2ccccc21	1	-4	19	9	15	-2	·
Cc1cc(CSc2ccccc2)ccc1NC(=O)c1ccc(Cl)c([N+](=O)[O-])c1	-11	7	-2	-2	11	25*	63*	Fam108b inh=20
CCOC(=O)C1=C(C)N=c2sc(=Cc3ccc(O)c([N+](=O)[O-])c3)c(=O)n2C1c1ccccc1OC (stereo not given)	·	·	·	·	·	·	·	Fam108b inh=30
Cn1c(NCCO)nc2c1c(=O)n(Cc1cccc(Cl)c1)c(=O)n2C	3	10	1	-5	4	4	·
NC(=O)c1ccc(Oc2ncc(C(F)(F)F)cc2Cl)cc1	0	6	6	7	5	1	·
N#Cc1ccccc1OCC(=O)NNC(=O)CNC(=O)c1ccc(Br)o1	8	5	-2	·	9	·	·
O=C(c1ccccc1)c1cccn1CC(=O)N1CCc2ccccc2C1	7	10	-1	2	15	-4	·
O=C1NC(=O)c2cc([N+](=O)[O-])cc3cccc1c23	-2	1	·	·	9	·	·
COc1ccc(-c2[nH]c(-c3cc(OC)c4c(c3)OCO4)nc2-c2ccccc2)cc1	6	1	2	9	2	19*	-9
Cn1cc([N+](=O)[O-])c(C(=O)NC2CCCCCCC2)n1	0	8	2	-7	10	6	·
Nc1cccc(Nc2ccccc2)c1	-2	5	1	-2	5	3	·
COc1cc(C(=O)Oc2ccc(Br)cc2C(=S)N2CCOCC2)cc(OC)c1OC	7	1	12	-1	11	-1	·
COc1ccc(C(=O)/C=C/Nc2ccc(S(=O)(=O)Nc3cccc(C(C)=O)c3)cc2)cc1	-11	4	-17	43*	-7	34*	20*
CCc1ccc(S(=O)(=O)/N=C2/C=C(Sc3ncn[nH]3)C(=O)c3ccccc32)cc1	41*	50*	6	37*	50*	54*	57*
O=C(Nc1ccc(S(=O)(=O)Nc2nccs2)cc1)C1=NN(c2ccccc2)C(=O)CC1	10	3	13	4	2	2	·
CCCCCCCCCCCCCCCC[N+](C)(C)CCN(Cc1ccc(OC)cc1)c1ncccn1	14	2	32*	6	11	22*	22*
COc1ccccc1/C=C/C(=O)NC(=S)NC(C)C	1	-1	-12	-6	-3	-8	·
N/C(=N\OC(=O)c1ccccc1)C(Cc1ccccc1)C(=O)NOC(=O)c1ccccc1 (stereo not given)	1	5	·	·	-1	·	·
COC(=O)c1cc(C)nc2c1C(=O)C(=O)C=C2N1CCOCC1	56*	28*	6	36*	73*	71*	82*	Fam108b inh=0
SMILES	PAFAH2 FP inh	PAFAH1B2 inh	pPAFAH inh	PME-1 primary	PAFAH1B3 FP inh	Fam108B counter	Fam108b inh conf	others
Nc1ccc(N)c(C(=O)O)c1	66*	47*	34*	4	69*	57*	45*	Fam108b inh=0
CCCCn1c(NS(=O)(=O)c2ccccc2)c(S(=O)(=O)c2ccc(C)cc2)c2nc3ccccc3nc21	57*	36*	10	28*	66*	54*	2
CN[C@H]1CCc2cc(OC)c(OC)c(OC)c2-c2ccc(N(C)CC(OC)OC)c(=O)cc21	-5	8	3	0	7	1	·
CCCCCC(=O)Nc1nc(C)c(-c2csc(Nc3ccc(Cl)cc3)n2)s1	-8	9	10	25	18	20*	13
Oc1oc(-c2ccccc2Br)nc1C=Nc1ccccn1	·	·	·	·	·	·	·	Fam108b inh=90*
COc1ccc(C(=O)N/N=C(\C)c2ccc3c(c2)C2C=CCC2C(c2ccccc2)N3)cc1 (stereo not given)	8	-3	10	17	1	20*	-3
Cc1ccc(C(=O)c2c3ccc([N+](=O)[O-])cc3[n+]([O-])n2CCCC(N)=O)cc1	3	-1	10	-2	4	-1	·
CCC(=O)c1ccc(OCC(=O)Nc2cccc(S(=O)(=O)N3CCCCCC3)c2)cc1	-11	2	·	·	-3	·	·
CCC(=O)NC(=S)Nc1ccc(NC(=O)c2ccc([N+](=O)[O-])cc2Cl)cc1	-7	-2	2	6	1	34*	5
CCOC(=O)c1c(NC(=O)/C=C/c2ccc3c(c2)OCO3)sc(C)c1CC	-8	-3	-4	-30	2	82*	-7
N#CC1=C(N)SC(N)=C(C#N)C1c1ccoc1	·	·	68*	-7	·	26*	-25
COc1cccc(/C=N/NC(=O)c2[nH]c(C)c(C(=O)N/N=C/c3cccc(OC)c3O)c2C)c1O	-5	7	28*	35*	45*	39*	60*
CCc1ccc(S(=O)(=O)/N=C2\C=CC(=O)c3ccccc32)cc1	·	·	40*	12	·	24*	21*
COc1ccc(OC)c(NC(=O)COC(=O)CCNc2ccccc2OC)c1	3	-1	7	·	2	·	·
CCCN1CCC(=NNC(=O)c2ccc(Br)o2)CC1	3	-2	3	-6	-2	4	·
O=C(O)COc1ccccc1-c1ccccc1	3	16	-1	-1	1	5	·
O=C1NCN(C2CCCCC2)CN1	2	-2	·	·	6	·	·
COc1ccc(C=NNC(=O)c2ccc(O)cc2)cc1CN1CCCc2ccccc21	·	·	·	·	·	·	·	Fam108b inh=90*
COc1ccc(/C=N/NC(=O)c2ccc(O)cc2)cc1CN1CCCc2ccccc21	-9	20	9	27*	25	27*	33*
COc1cccc(N2CCN(S(=O)(=O)c3cccc4cccnc34)CC2)c1	1	8	6	7	4	9	·
NC(=O)c1ccc(N=C2C(=O)Nc3ccc([N+](=O)[O-])cc32)cc1	11	12	1	3	56*	24*	4
